Only some compounds are listed: those with a hit (about 7.8% of all), similar ones and a draw of the others.
HCV inh: blocks hepatitis C virus; Huh7.5.1 HCVcc-Cre infection, luciferase reporter, 44 h; Potency, µM (top dose mostly 41.8 µM), for inactives: at the top dose activity change, negative = inhibition, usual class: inhibitors; hit rate 3.4% among 340,000; AID 651820; active means well fitted inhibition curve with a large enough effect; inconclusive means small, poorly fitted or top-dose-only effect, or another doubt; inactive means no such curve, though single readings can be large or run the other way; further: potency means the concentration at half of the fitted maximal effect
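After 44 h co-culture of compound, cells and HCVcc-Cre (~0.5 moi), substrate is added for 15 min at room temperature and luciferase measured over 15 sec. Cells were seeded at 1,000/well and pre-cultured 4 h.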
VACV Venus inh: inhibitors of vaccinia virus (Venus reporter). Vaccinia virus Venus reporter expression, fluorescence. Potency, µM (top dose mostly 36.5 µM), for inactives: at the top dose activity change, negative = inhibition, actives largely listed as inhibitors. hit rate 0.46% among 330,000; calls by dose curve; tested in A549 cells; further: potency means the concentration at half of the fitted maximal effect; nearly all actives have a fitted effect of over 30% in size
Vaccinia mCherry: inhibitors of vaccinia virus infection (mCherry reporter signal); Vaccinia virus mCherry reporter infection, fluorescence; Potency, µM (titrated, usually from 36.5 µM), for the others: at the top dose activity change, negative = inhibition, most hits filed as inhibitors; hit rate 0.63% among 310,000; AID 720579; calls by dose curve; tested in A549 cells; further: potency means the concentration at half of the fitted maximal effect; nearly all actives have a fitted effect of over 35% in size
Lassa entry inh: inhibitors of Lassa virus binding or cell entry | Lassa virus pseudotype entry inhibition, cell reporter | Potency, µM (series often up to 37.9 µM), for the others: at the highest dose activity change, negative = inhibition, usual class: inhibitors | hit rate 1.2% among 300,000 | AID 540256; calls by dose curve; tested in HEK293 cells; further: potency means the concentration at half of the fitted maximal effect; nearly all actives have a fitted effect of over 50% in size
MARV entry inh: inhibitors of Marburg virus binding or cell entry. Marburg virus pseudotyped entry inhibition, cell reporter. Potency, µM (titrated, usually from 37.8 µM), without a hit: at the top dose activity change, negative = inhibition, usual class: inhibitors. hit rate 1.8% among 300,000; calls by dose curve; tested in HEK293 cells; further: potency means the concentration at half of the fitted maximal effect
HCMV inh: human cytomegalovirus inhibition | HFF cells, HCMV-luciferase reporter, 72 h; hits give low values | activity change, negative = inhibition, % at 57.5 µM | hit rate 4.5% among 410,000 | AID 1259415; in the data active means activity change below about -60%; inconclusive means no clear call, values can overlap the other calls; inactive means above about -39%
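HFF cells seeded 16 h at 37C, treated with compounds, infected with luciferase-reporter HCMV at MOI 1 PFU/cell; luciferase read at 72 h post infection, normalized to buffer-only and Salinomycin controls.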
The depositor's hits bear a star; i = inactive; ? = inconclusive; / = no result given; [ ] = another dose, or the depositor's remark. On the % scale 0 is the no-effect control and ±100 the full control effect.

SMILES	HCV inh	VACV Venus inh	Vaccinia mCherry	Lassa entry inh	MARV entry inh	HCMV inh
O=C(NC1CCCN(Cc2ccc(Cl)cc2)C1)c1cnc2ccccn2c1=O (centres undefined)	?	-23%	-17%	?	?	-65*
O=C(Cc1ccc([N+](=O)[O-])cc1)c1c(O)cc(O)cc1O	25%	/	/	/	/	-22
CCCNC(=O)C1Cc2cc(S(=O)(=O)N3CCCCCC3)ccc2N1C(C)=O (centres undefined)	/	-1%	-3%	-14%[46.1 µM]	/	0
CNC(=S)N1N=C(c2ccc(Br)cc2)CC1c1ccc(OC)cc1 (centres undefined)	10µM*	-18%	-27%	?	?	-13
Cc1ccc[n+](C(C)C(=O)c2ccc(Cl)cc2)c1 (centres undefined)	10%	/	/	/	/	-5
CN1CCc2nc(SCC(=O)Nc3ccc(Cl)cc3)c(C#N)cc2C1	?	-24%	/	19%	?	-33
O=C(C1CCC(Cn2c(=O)[nH]c3ccccc3c2=O)CC1)N1CCN(c2ccccc2)CC1 (centres undefined)	-11%[8.37 µM]	-19%	-19%	-13%	11%	-18
c1ccc(CSc2nnc(-c3ccncc3)o2)cc1	-5%	/	/	16%	?	-73*
O=C1NC(Cc2ccc(O)cc2)c2nc3cc(F)ccc3c(=O)n2-c2cc(Cl)ccc21 (centres undefined)	0%	/	/	/	/	14
COC(=O)[C@@H]1[C@@H](CO)[C@@H]2Cn3c(ccc(Br)c3=O)[C@H]1N2Cc1cc(F)ccc1F	/	/	/	/	/	54
O=[N+]([O-])c1ccc(Sc2nc3ccccc3o2)c([N+](=O)[O-])c1	/	?	?	-27%[14.3 µM]	16µM*	-107*
COc1cc(CN2CCCC(n3cc(C(=O)N4CCCC4)nn3)C2)cc(OC)c1 (centres undefined)	/	-12%	-15%	/	/	/
O=S(=O)(Nn1c(O)c(C=C2N=c3ccccc3=N2)sc1=S)c1ccccc1	-11%	/	/	/	/	-12
C(=C1c2ccccc2Oc2ccccc21)c1ccccc1	/	-9%	-13%	/	/	/
Cc1cc2oc(C(=O)Nc3ccc(S(=O)(=O)N(C)Cc4ccccc4)cc3)cc(=O)c2cc1C	/	-12%	-15%	-1%[46.1 µM]	0%[46.1 µM]	-4
CN(C)c1ccc(/C=c2\sc3n(c2=O)CCCN=3)cc1	?	1%	i	2µM*	?	-36
Cc1cc(C)n(CC(=O)Nc2cc(F)ccc2F)c(=O)c1C#N	/	-6%	-6%	-2%[46.1 µM]	/	-4
COc1ccccc1C1CCN(c2cc(O)ccc2[N+](=O)[O-])CC1	-12%	-15%	-14%	?	?	-72*
CCCNC(=O)OC[C@H]1O[C@H](CCON=C2C[C@@H](O)[C@@H](O)[C@@H]3[C@H]4C(=O)N(CC)C(=O)[C@@H]4CC[C@H]23)C=C[C@H]1Oc1ccc(OC)cc1	/	/	/	/	0%[14.2 µM]	/
CCc1ccc(OCC(=O)N(Cc2ccc(OC)cc2)C2CCS(=O)(=O)C2)cc1 (centres undefined)	/	-10%	-5%	-7%[46.1 µM]	/	-15
CN1CCC2(CC1)Nc1nc(SCc3ccc(Cl)cc3)nn1C1=C2CN(C)CC1	14µM*	-29%	/	14µM*	?	-27
CN(C)/C=C(/C(=O)c1ccccc1)n1cncn1	3%	1%	-7%	10%	11%[46.1 µM]	-28
O=C1CC(N2CCN(c3ccc(F)cc3)CC2)C(=O)N1Cc1cccs1 (centres undefined)	-4%	-15%	/	2%	12%	3
COc1ccc(-c2nn3ncccc3c2-c2ccnc(Nc3ccc4c(c3)OCCO4)n2)cc1	/	/	/	16µM*	/	/
COc1ccc(N(C(=O)c2cnccn2)C(C(=O)NC2CCCCC2)c2ccc(Cl)cc2)cc1 (centres undefined)	-11%	-3%	-12%	3%	1%	?
SMILES	HCV inh	VACV Venus inh	Vaccinia mCherry	Lassa entry inh	MARV entry inh	HCMV inh
Cc1sc2nc(CN3CCCCC3)nc(Nc3ccc4c(c3)OCCO4)c2c1C	4%	10%	i	-14%	0%[46.1 µM]	-62*
CN1C(=O)C2=NC(C3CCCC3)=NC2N(C)C1=O (centres undefined)	/	/	/	/	68%	/
O=C(NCc1ccco1)c1ccc(Cn2c(=O)c3sccc3n(Cc3cccc(F)c3)c2=O)cc1	?	-6%	11%	/	-1%	-61*
Cc1cccc(OCC(=O)OCc2cc(=O)n3nc(-c4cccs4)sc3n2)c1	/	3%	-13%	?	/	39
C[C@@H]1CN([C@H](C)CO)C(=O)c2cc(Br)cnc2O[C@H]1CN(C)C(=O)Cc1ccncc1	/	1.3µM*	?	/	/	-6
CC1=C(O)C(=O)C=C2C1=CC=C1C2(C)CCC2(C)C3CC(C)(C(=O)O)CCC3(C)CCC12C (centres undefined)	?	10µM*	22µM*	?	2.8µM*	-78*
O=C(Nc1ccccc1)Nc1ccc(F)cc1F	-13%	/	/	/	/	-17
CN(CC(=O)Nc1cccc(F)c1)C(=O)C1CC(=O)N(Cc2ccco2)C1 (centres undefined)	2%	-2%	i	-4%	-1%[46.1 µM]	-17
Cc1cccc(/C=C/c2nc3ccccc3c(=O)[nH]2)c1	-8%	-15%	-22%	3.5µM*	?	7
CCOc1cc2c3c(c1)C(C)CC(C)(C)N3C(=O)C2=O (centres undefined)	/	-2%	i	-19%[14.3 µM]	?	-36
COC(/C(=N/O)c1ccc(Cl)cc1)c1ccccc1 (centres undefined)	-13%	?	?	?	?	-94*
Cc1ccccc1NCC(=O)N=Nc1c(O)[nH]c2ccc([N+](=O)[O-])cc12	-22%	/	/	/	/	-83*
CCOCCn1c(=NC(=O)c2ccc(S(=O)(=O)N3CCOCC3)cc2)sc2cc(S(N)(=O)=O)ccc21	22µM*	-24%	i	17%[46.1 µM]	0%[46.1 µM]	-63*
Cc1ccc2nc(NC(=O)COC(=O)c3ccccn3)sc2c1	18%	2%	0%	?	9%[46.1 µM]	19
C#CCOCCOCCOCCNc1nc(N2CCN(C(=O)CCCCCCCCCCNC(=O)Cn3cc(CCCCCN)nn3)CC2)nc(N2CCN(C(=O)CCCCCCCCCCNC(=O)[C@H]([C@@H](C)CC)n3cc(CCCCN=C(N)N)nn3)CC2)n1	?	5.6µM*	?	/	/	/
COc1ccc(Nc2nnc(SCC(=O)NC(=O)Nc3ccc4c(c3)OCCO4)s2)cc1	11µM*	/	/	/	/	-22
CC(C)C(O)c1ccc2c(c1)CN(C(=O)c1ccccc1-n1cccn1)CCO2 (centres undefined)	/	2%	-9%	/	/	/
CCOc1ccc(/C=C(\C#N)c2nc(-c3cc4ccccc4oc3=O)cs2)c(OCC)c1	/	-2%	-7%	13%[46.1 µM]	/	3
COc1ccccc1N1CC(O)=C(c2nc3ccccc3c(=O)[nH]2)C1=N	?	?	5.6µM*	-12%	-1%	-9
CCN(C(=O)C1CCN(c2nc(-c3ccc(OC)cc3)no2)CC1)c1ccccc1	10µM*	?	-21%	/	/	-2
CC1CCCCN1C(=O)CSc1c2c(nc3cc(Cl)ccc13)CCCC2 (centres undefined)	/	-4%	-13%	2%[46.1 µM]	7%[46.1 µM]	-27
c1ccc(CCNc2ccnc3cc4ccccc4cc23)cc1	6.3µM*	?	?	/	?	-101*
COc1ccc(-c2nc(C)sc2CC(=O)O)cc1	14%	-18%	-21%	-1%	?	-83*
C=CCn1c(SCc2ccc(C(=O)Nc3nccs3)cc2)nnc1-c1ccc(C)c(Cl)c1	8.9µM*	?	?	11µM*	?	-94*
c1ccc2c(c1)OCCOCCOCCOCCOCCOc1ccccc1OCCOCCOCCO2	?	-27%	?	?	?	-98*

Screening data from PubChem.
